Laboratory results: PubChem BioAssay AID2289 (National Center for Advancing Translational Sciences (NCATS), 2010)
The campaign covered roughly 340,000 compounds. About 3,300 (0.97%) were called active. Inconclusive results (about 9%) are left out. Calls follow the shape of the dose curve; as a rule, active = well fitted inhibition curve with a large enough effect; inconclusive = small, poorly fitted or top-dose-only effect, or effect the other way; inactive = flat fitted curve, though single readings scatter. This is one part of the list.

test: qHTS Assay for Modulators of miRNAs and/or Inhibitors of miR-21; settings: HeLa miR-21-FLuc reporter, luciferase luminescence, 48 h; actives lower the signal; also: nearly all actives have a fitted effect of over 55% in size
In short: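 Using DMEM plus 10% FBS, HeLa miR-21-FLuc cells are incubated with test compounds (final up to about 40uM) for 48 hours; firefly luciferase signal is then imaged following reagent-mediated lysis.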
Potency is read from the fitted curve at half-maximal effect.

Potency, active:
O=c1cc(-c2ccccc2Cl)oc2cc(O)cc(O)c12 10.4 µM
COc1ccc(-c2nnc(SCC(=O)c3cccs3)o2)c(OC)c1 6.56 µM
Cc1c(C(=O)NC2CCCCC2)oc2ccc(F)cc12 13.1 µM
Cc1ccc(Nc2ncnc(-n3cccc3)n2)cc1Cl 2.33 µM
COc1cc(SC)ccc1C(=O)Nc1ncc(Cl)cc1Cl 1.85 µM
COc1ccc2oc(=O)c(-c3nc4ccccc4o3)cc2c1 9.27 µM
O=C(N/N=C/C(Cl)=C/c1ccccc1)c1ccccc1F 8.26 µM
CN(C)c1ccc(N=Nc2cccc3ccoc23)cc1 0.826 µM
CC(=O)c1sc2nc(-c3cccs3)ccc2c1N 14.7 µM
Cc1cccc(-n2nnc(-c3nc(-c4cccs4)no3)c2N)c1 0.329 µM
c1ccc(CCSc2nccn2-c2ccccc2)cc1 1.85 µM
O=C(c1ccc(F)cc1)N1CCC(n2nnc3ccccc32)CC1 5.85 µM
CC(C)(C)OC(=O)N/N=C\C=C\c1ccc2c(c1)OCO2 3.69 µM
COc1ccc(OCc2cc(C(=O)N3CCCC(O)C3)no2)c2ccccc12 (stereo unspecified) 5.85 µM
Cc1ccc(COc2ccc(-c3nnco3)cc2)cc1 4.14 µM
CCCCOC(=O)Nc1ccc(C(C)C)cc1 11.7 µM
Brc1ccccc1/C=N/Nc1ccc2ccccc2n1 1.17 µM
Fc1ccccc1Nc1nc2ccccc2o1 0.521 µM
N#Cc1c(N2CCOCC2)nsc1-c1ccc(C(F)(F)F)cc1 5.85 µM
CC(=O)c1c(C)nc(Nc2nc3ccccc3s2)nc1C 0.736 µM
COc1ccc(C(=O)N2CCc3ccccc32)cc1 18.5 µM
CN(C(=O)c1ccc2c(Cl)c3c(nc2c1)CCC3)c1ccccc1 14.7 µM
Cc1cccc(CCNc2nc3ccc(C)cc3n3cnnc23)c1 16.5 µM
Oc1ccc(NC(=S)N=Nc2c(O)[nH]c3ccccc23)cc1 11.7 µM
O=C1NC(c2ccccc2Cl)=N/C1=C/c1ccco1 10.4 µM
COc1ccc(NC(=O)CCSc2ccc(F)cc2)cc1 7.36 µM
COC(=O)c1sccc1N/N=C/c1cccc(Oc2ccccc2)c1 1.85 µM
Oc1ccc(/C=N/Nc2ccc(C(F)(F)F)cn2)cc1O 10.4 µM
CCOCCCNC(=O)c1cccc(OC2CCN(S(C)(=O)=O)CC2)c1 5.85 µM
OC[C@H]1O[C@@H](n2cnc3c(Nc4ccccc4)ncnc32)[C@H](O)[C@@H]1O 3.69 µM
CCOC(=O)c1ccc2ncc(-c3ccccc3)nc2c1 1.85 µM
CC/C(=N\NC(=O)c1c[nH]c2ccccc12)c1cccs1 2.93 µM
COc1ccc(-c2nc(C#N)c(NCc3ccco3)o2)cc1 9.27 µM
COc1ccc(-c2csc(N3C(=O)CNC3=S)n2)cc1 0.0585 µM
O=C(NC1CCCCC1)c1cc(-c2cccs2)on1 2.93 µM
COc1cc2ccccc2cc1C(=O)Nc1ccccc1Cl 1.85 µM
Cn1c(C2=C(O)CN(Cc3ccccc3)C2=N)nc2ccccc21 14.7 µM
Cc1[nH]c2ccccc2c1C(=O)CSC(=S)N1CCCCC1 3.29 µM
C=CCN1N=C(/C=C/c2ccc(C)cc2)CCC1=O 10.4 µM
O=C(CSc1nnc(-c2ccc(C(F)(F)F)cn2)o1)Nc1cccc(Cl)c1 4.14 µM
COc1ccc(C2=NN(C(C)=O)C(c3cccs3)C2)cc1OC (stereo unspecified) 8.26 µM
COc1ccccc1NC(=O)C/C(C)=N/NC(=O)c1ccccn1 1.85 µM
O=c1oc2ccccc2cc1NCc1ccccc1O 10.4 µM
CCOc1ccc(N/C=C/C(=O)c2ccc(OC)c(OC)c2)cc1 9.27 µM
C#Cc1cccc(NC(=O)CSc2nnc(-c3ccc(C(F)(F)F)cn3)o2)c1 4.14 µM
CCCC(=O)Nc1ccc(NC(=O)C23CC4CC(CC(C4)C2)C3)cn1 18.5 µM
C#CCn1c(COc2ccccc2C)nc2ccccc21 5.85 µM
O=S(=O)(Nc1ccc(-c2nc3cccnc3s2)cc1)c1cc(F)ccc1F 16.5 µM
O=C(/C=C/c1ccc(-c2cccc([N+](=O)[O-])c2)o1)N1CCOCC1 7.36 µM
CC(C)C(=O)Nc1ccc(NC(=O)c2cc3ccccc3o2)cc1 11.2 µM
Cc1ccccc1-c1nnc(SCC(=O)N(C)c2ccccc2)o1 16.5 µM
CC(C)Sc1ncnc2c1cnn2-c1ccccc1 2.61 µM
CCOc1ccc2nc(C(=O)N3CCCC(C)C3)sc2c1 (stereo unspecified) 3.29 µM
O=C(Nc1ccc(Br)cc1)c1ccc2ncsc2c1 1.47 µM
COc1ccccc1-c1cnn2c(N3CCOCC3)cc(C)nc12 14.7 µM
CNC(=O)/C(C#N)=C/c1ccc(-c2ccc(Cl)cc2)o1 4.14 µM
CC(Cc1cccs1)NC(=O)c1cccc(Cl)c1 (stereo unspecified) 6.56 µM
CCCOC(=O)c1c(N)sc(C(=O)OCC)c1C 14.7 µM
Cc1ccc2oc(-c3ccco3)cc(=O)c2c1 5.85 µM
COc1ccc(N=c2sc3ccccc3n2C)cc1 3.29 µM
N#Cc1cc2cc3c(cc2nc1SCC(=O)N1CCOCC1)OCO3 0.656 µM
Cc1nc(-c2ccc(Cl)cc2)sc1C(=O)O 11.7 µM
Cc1cc(N/C=C/C(=O)c2ccccc2)ccc1Br 0.369 µM
COc1ccc(CCn2nc(C)c([N+](=O)[O-])c2C)cc1 4.14 µM
c1ccc2c(SCc3cn4ccccc4n3)nncc2c1 14.7 µM
O=C(COc1ccccc1Cl)Nc1cccnc1 6.56 µM
CC(C)(C)SCCNC(=O)/C=C/c1ccccc1 11.7 µM
CNc1nc(Nc2ccc(C)c(Cl)c2)nc(N)c1[N+](=O)[O-] 3.29 µM
COc1cc(/C=N/Nc2nc3ccccc3s2)ccc1O 2.93 µM
C(#Cc1ccccc1)Cn1nnc2ccccc21 13.1 µM
COc1ccc(NC(=O)n2ncc3c(C)cccc32)cc1OC 7.36 µM
Cc1cccc(C(=O)Nc2ccc3c(c2)ncn3C)c1 1.47 µM
COc1ccc(OC)c(N/C(C)=C/C(=O)c2ccccc2)c1 7.36 µM
Cc1ccc2nc(-c3ccc(Cl)c(NC(=O)c4ccc5c(c4)OCCO5)c3)oc2c1 7.36 µM
Cc1ccccc1OCC(=O)Nc1ccc2c(c1)OCCO2 6.56 µM
N#Cc1ccccc1CSc1nnc(-c2ccc(Br)cc2)o1 0.414 µM
CCOC(=O)c1ccc2c(c1)nc(-c1ccccn1)n2CC 1.65 µM
O=C(/C=C/c1ccc(-c2ccc(F)cc2)o1)N1CCCC1 5.85 µM
COc1ccc(-c2nc3c4ccccc4ccn3c2CN2CCOCC2)cc1OC 6.56 µM
COc1ccc2nc(SCC(C)=O)c(C#N)cc2c1 0.165 µM
CC(=O)c1sc2nc(-c3ccco3)ccc2c1N 14.7 µM
COc1ccc(COc2ccc3c(C)cc(=O)oc3c2)cc1 2.33 µM
c1ccc(COc2ccc(CN3CCN(c4ccccn4)CC3)cc2)cc1 6.56 µM
O=C(NC1CCCCC1)c1cc(-c2ccccc2O)on1 7.36 µM
CCOC(=O)N/N=C1\CCc2ccccc21 11.7 µM
Clc1ccc(-n2ncc3c(NCc4ccccn4)ncnc32)cc1 5.85 µM
O=c1c2ccccc2nc(-c2ccccc2)n1Cc1ccccc1 14.7 µM
Cc1cccc2nc(COc3ccc(Cl)c4cccnc34)cn12 16.5 µM
COCC1CCN(C(=O)c2cc(COc3cc(C)c(Cl)c(C)c3)on2)C1 (stereo unspecified) 13.1 µM
O=C(CNC(=O)c1ccccc1F)N/N=C/c1ccc2c(c1)OCO2 18.5 µM
CN1CCSc2ccc(C(=O)Nc3ccc(Cl)cc3)cc21 1.04 µM
Cc1ccc(C(=O)NCCc2c[nH]c3ccccc23)s1 5.21 µM
Cc1nc2ccccc2nc(C)c1=NOCc1ccc(Cl)cc1Cl 16.5 µM
C=CCOc1c(Br)cc(/C=N/Nc2ccc(C(=O)O)cc2)cc1OCC 2.93 µM
Cc1ccc(NC(=O)OCc2cccs2)cc1 1.31 µM
S=C(N/N=C/c1ccc(Cl)cc1)N1CCOCC1 9.27 µM
O=C(Nc1ccccc1F)c1ccc(Cn2cc(Cl)cn2)cc1 10.4 µM
CCN(C(=O)c1cc2c(=O)n3ccccc3nc2n1C)C1CCCCC1 11.7 µM
Cc1ccc(-c2nc3c4ccccc4[nH]c(=O)n3n2)cc1 1.65 µM
COc1ccc(CNc2nc(-c3ccccc3)nn2C(=O)c2ccc([N+](=O)[O-])cc2)cc1 14.7 µM
CCCCNC(=S)Nc1ccc(-c2nc3ccc(C)cc3s2)cc1 0.826 µM
N=C1C(c2nc3ccccc3[nH]2)=C(O)CN1c1ccc(F)cc1 14.7 µM
COc1ccc(/C(C)=N/Nc2nncc3ccccc23)cc1 0.826 µM
CCOc1ccc(NC(=O)NC2CCCCCCC2)cc1 2.93 µM
COc1ccc(NC(=S)Nc2ccccn2)cc1 2.93 µM
COc1cc(OC)c(NC(=O)CCCn2nc(C)c3sc4ccccc4c3c2=O)cc1Cl 11.7 µM
Cc1cc(NC(=O)c2ccco2)ccc1-n1cnnn1 7.36 µM
COc1ccccc1C(=O)N/N=C/c1cnc2ccccc2n1 11.7 µM
Clc1ccc(COc2ccccc2-c2ccnc3ncnn23)cc1 13.1 µM
C[C@H](NS(=O)(=O)c1ccc(Cl)cc1)C(=O)OCC(=O)NC(=O)Nc1ccc2c(c1)OCCO2 13.1 µM
COc1c(O)cc2oc(-c3ccc(O)c(O)c3)cc(=O)c2c1O 5.21 µM
